The values below come from PubChem BioAssay (EPA / NIEHS).

Test [1] deals with Nuclear respiratory factor 1 (Homo sapiens) (UniProt Q16656). The experiment in a line: ATG_NRF1_CIS: Attagene CIS-FACTORIAL HepG2 Assay for human Nuclear Respiratory Factor 1 (NRF1) Orphan Gene (AID 2282987). The conditions noted are these: HepG2 NRF1 cis-element reporter, Attagene multiplex; actives raise or lower the signal. An outline of the steps: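 HepG2 cells transiently transfected with multiple cis-regulated reporter units, exposed 24 h. Reporter mRNAs measured by RT-PCR, fluorescent labelling, HpaI digestion and capillary electrophoresis; bidirectional fitting against DMSO.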
Chain of Nuclear respiratory factor 1 (Homo sapiens) (Q16656 whole entry, looked up): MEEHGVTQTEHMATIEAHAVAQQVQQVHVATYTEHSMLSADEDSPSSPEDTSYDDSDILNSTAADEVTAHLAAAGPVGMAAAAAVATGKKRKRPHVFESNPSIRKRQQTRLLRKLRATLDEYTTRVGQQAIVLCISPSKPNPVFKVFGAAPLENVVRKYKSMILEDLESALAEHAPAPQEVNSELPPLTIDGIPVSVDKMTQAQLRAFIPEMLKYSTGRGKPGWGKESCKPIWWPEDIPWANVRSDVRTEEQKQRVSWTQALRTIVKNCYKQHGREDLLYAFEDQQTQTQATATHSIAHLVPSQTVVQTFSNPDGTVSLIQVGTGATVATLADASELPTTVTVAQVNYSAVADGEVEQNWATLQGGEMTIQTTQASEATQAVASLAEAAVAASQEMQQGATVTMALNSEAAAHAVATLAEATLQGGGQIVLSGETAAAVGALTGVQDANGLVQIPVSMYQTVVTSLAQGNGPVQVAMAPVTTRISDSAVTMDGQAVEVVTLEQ

Test [2] can be described thus: ATG_NFI_CIS: Attagene CIS-FACTORIAL HepG2 Assay for human Nuclear Factor I (NFI) (AID 2282989). To be noted: HepG2 cis-regulatory reporter, NFI response element transcription; actives raise or lower the signal. An outline of the steps: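 Read-out: reporter mRNA via RT-PCR plus capillary electrophoresis with fluorescence detection. Transiently transfected HepG2 (endogenous TF activity on cis promoters), 24 h compound exposure; gain or loss of signal fitted against DMSO.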

Test [3] addresses Myc proto-oncogene protein (Homo sapiens) (UniProt P01106). The experiment in a line: ATG_Myc_CIS: Attagene CIS-FACTORIAL HepG2 Assay for human Myelocytomatosis (Myc) Proto-Oncogene Transcription Factor (AID 2282990). The conditions noted are these: HepG2, Attagene cis-reporter transcription factor activity; actives raise or lower the signal. In a few lines: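 Read-out: fluorescent reporter mRNA fragments resolved by capillary electrophoresis after RT-PCR. Human HepG2 liver cells carried transfected cis-element reporter units and were dosed for 24 h. Gain or loss of signal fitted relative to DMSO baseline.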

Test [4] in a line: ATG_NF_kB_CIS: Attagene CIS-FACTORIAL HepG2 Assay for human Nuclear Factor Kappa B (NF-kB) (AID 2282991). The conditions noted are these: HepG2 Attagene cis-factorial NF-kB reporter mRNA; actives raise or lower the signal. In a few lines:
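HepG2 cells transfected with cis-promoter-driven reporter units, so endogenous transcription factor activity is measured. Reporter mRNA quantified 24 h after dosing by RT-PCR and capillary electrophoresis, with bidirectional fitting against DMSO.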

Test [5] in a line: ATG_NRF2_ARE_CIS: Attagene CIS-FACTORIAL HepG2 Assay for human Nuclear Factor Erythroid 2 Related Factor 2 (NFR2) response to Antioxidant Response Elements (ARE) (AID 2282992).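 As to AC50: reporter mRNA level measured by RT-PCR and capillary electrophoresis fluorescence.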 To be noted: HepG2 Attagene ARE/NRF2 reporter, transcription factor activity; actives raise or lower the signal. In a few lines: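 Fluorescence intensity of reporter-specific cDNA fragments, separated by capillary electrophoresis, reflects mRNA induction in transfected HepG2 cells at 24 h. Activity is fitted bidirectionally, DMSO serving as baseline.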

The nature of test [6]: ATG_Oct_MLP_CIS: Attagene CIS-FACTORIAL HepG2 Assay for human Octamer-Binding Transcription Factor (Oct) (AID 2282993). To be noted: HepG2 Attagene cis-factorial Oct reporter, mRNA; actives raise or lower the signal. In a few lines: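 Read-out: reporter mRNA via RT-PCR plus capillary electrophoresis of 6-FAM-labelled fragments. Transiently transfected HepG2, 24 h exposure, endogenous TF activity on cis elements. Gain or loss of signal fitted relative to DMSO.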

Test [7] deals with Cellular tumor antigen p53 (Homo sapiens) (UniProt P04637). The experiment in a line: ATG_p53_CIS: Attagene CIS-FACTORIAL HepG2 Assay for human p53 Transcription Factor (AID 2282994). To be noted: HepG2 p53 cis-element reporter, Attagene mRNA; actives raise or lower the signal. In a few lines:
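Transiently transfected HepG2 (multiple cis reporter transcription units); exposure 24 h; reporter RNA via RT-PCR, 6-FAM extension, 2 h HpaI digest at 37 C, CE detection; DMSO baseline.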

SMILES strings stand for the structures. Active and inactive are the calls of the source. The calls were made as follows: active = hit-call score of the fitted dose curve at least 0.9, where 1 is the maximum; inactive = score below 0.9.

Chain of Cellular tumor antigen p53 (Homo sapiens) (P04637 whole entry, looked up): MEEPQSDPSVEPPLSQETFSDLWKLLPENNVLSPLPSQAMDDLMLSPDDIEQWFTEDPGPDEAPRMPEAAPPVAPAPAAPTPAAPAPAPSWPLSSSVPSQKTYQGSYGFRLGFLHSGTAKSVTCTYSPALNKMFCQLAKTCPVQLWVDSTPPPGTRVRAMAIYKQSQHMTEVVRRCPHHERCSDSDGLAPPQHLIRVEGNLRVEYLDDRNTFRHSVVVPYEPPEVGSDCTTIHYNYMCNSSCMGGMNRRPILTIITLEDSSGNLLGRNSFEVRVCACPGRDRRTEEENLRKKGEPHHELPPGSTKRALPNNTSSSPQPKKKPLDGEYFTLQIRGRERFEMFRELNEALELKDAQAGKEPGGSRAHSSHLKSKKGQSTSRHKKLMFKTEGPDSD
Chain of Myc proto-oncogene protein (Homo sapiens) (P01106 whole entry, looked up, the tested form may be a part): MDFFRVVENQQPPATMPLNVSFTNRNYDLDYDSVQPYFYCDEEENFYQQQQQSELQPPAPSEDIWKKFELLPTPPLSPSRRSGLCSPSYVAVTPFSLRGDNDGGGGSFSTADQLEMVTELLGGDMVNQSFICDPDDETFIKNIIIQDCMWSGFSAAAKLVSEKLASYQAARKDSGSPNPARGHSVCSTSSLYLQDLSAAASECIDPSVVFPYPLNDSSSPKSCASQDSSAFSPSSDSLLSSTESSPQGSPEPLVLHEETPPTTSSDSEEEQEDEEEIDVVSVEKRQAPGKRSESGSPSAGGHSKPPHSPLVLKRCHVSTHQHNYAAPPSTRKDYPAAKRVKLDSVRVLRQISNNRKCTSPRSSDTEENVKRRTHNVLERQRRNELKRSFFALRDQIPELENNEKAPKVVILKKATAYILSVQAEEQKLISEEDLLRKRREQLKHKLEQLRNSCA

For `CCOC(=O)c1ccccc1C`, the outcome in test [1], in test [2], in test [3], in test [4], in test [5] and in test [6] was inactive. In test [7], the outcome was inactive.

As for `Nc1ccc(Cl)c(N)c1`, the result in test [1], in test [2], in test [3], in test [4], in test [5] and in test [6] was inactive.

As to `CCCCCCOc1ccc(N)cc1`, the AC50 in test [1] and in test [5] was 100 µM (active) in each case. Further, the compound was called inactive in test [2], in test [3], in test [4], in test [6] and in test [7].

For `CC(C)(C)N`, the call in test [1], in test [2], in test [3], in test [4], in test [5] and in test [6] was inactive. The outcome in test [7] was inactive.

As to `CCCCCCCCCCCCc1ccc(O)cc1`, the compound was called inactive in test [1], in test [2], in test [3], in test [4], in test [5] and in test [6]. Moreover, the result in test [7] was inactive.

For `CCCCCCCCCCCCC`, the call in test [1], in test [2], in test [3], in test [4], in test [5] and in test [6] was inactive. Also, the compound was classed as inactive in test [7].

On to `CCCSSCCC`, for which the outcome in test [1], in test [2], in test [3], in test [4], in test [5] and in test [6] was inactive. Besides, the result in test [7] was inactive.

On to `CO[Si](CCCS)(OC)OC`, for which the compound was called inactive in test [1], in test [2], in test [3], in test [4], in test [5] and in test [6]. In test [7], the outcome was inactive.

For `CC(C)(C)NC(=O)[C@H]1CC[C@H]2[C@@H]3CC[C@H]4NC(=O)C=C[C@]4(C)[C@H]3CC[C@]12C`, the result in test [1], in test [2], in test [3], in test [4] and in test [6] was inactive. Also, the AC50 was 100 µM (active) in test [5] and 38.7 µM (active) in test [7].

With `OCCCc1ccccc1`, the compound was called inactive in test [1], in test [2], in test [3], in test [4], in test [5] and in test [6]. For the same compound, the outcome in test [7] was inactive.

For the compound `CC(=O)OC(C)c1ccccc1` (centres undefined), the result in test [1], in test [2], in test [3], in test [4], in test [5] and in test [6] was inactive. The compound was called inactive in test [7].

`Nc1ccnc(=O)[nH]1`: the result in test [1], in test [2], in test [3], in test [4], in test [5] and in test [6] was inactive. Further, the outcome in test [7] was inactive.

On to `CC1(C)C(=O)N(CO)C(=O)N1CO`, for which the outcome in test [1], in test [2], in test [3], in test [4], in test [6] and in test [7] was inactive. Also, in test [5], the AC50 is 26.1 µM (active).

On to `NNS(=O)(=O)c1ccc(Oc2ccc(S(=O)(=O)NN)cc2)cc1`, for which the call in test [1], in test [2], in test [3], in test [4], in test [5] and in test [6] was inactive. In addition, the outcome in test [7] was inactive.

As to `CCCCOCC(C)O` (centres undefined), the compound was called inactive in test [1], in test [2], in test [3], in test [4], in test [5] and in test [6]. Besides, the call in test [7] was inactive.

Turning to `CCN(CC)c1cccc(C)c1`, the result in test [1], in test [2], in test [3], in test [4], in test [5] and in test [6] was inactive. The call in test [7] was inactive.

For the compound `CCCCNS(=O)(=O)c1ccccc1`, the outcome in test [1], in test [2], in test [3], in test [4], in test [5] and in test [6] was inactive. For the same compound, the compound was called inactive in test [7].

As for `CN(C)Cc1cc(CN(C)C)c(O)c(CN(C)C)c1`, the result in test [1], in test [2], in test [3], in test [4], in test [5] and in test [6] was inactive. Besides, the result in test [7] was inactive.

For the compound `CC(C)C(=O)OCCOc1ccccc1`, the result in test [1], in test [2], in test [3], in test [4], in test [5] and in test [6] was inactive. For the same compound, in test [7], the result was inactive.

On to `CCCCCCCCCC(C)=O`, for which the result in test [1], in test [2], in test [3], in test [4], in test [5] and in test [6] was inactive. Also, the outcome in test [7] was inactive.

In the case of `CCc1cccc(CC)c1`, the outcome in test [1], in test [2], in test [3], in test [4], in test [5] and in test [6] was inactive. For the same compound, in test [7], the call was inactive.

For `Cc1cccc(C(C)(C)C)c1O`, the call in test [1], in test [2], in test [3], in test [4], in test [5] and in test [6] was inactive. Moreover, the call in test [7] was inactive.

`Cc1c[nH]c(=O)[nH]c1=O`: the compound was called inactive in test [1], in test [2], in test [3], in test [4], in test [5] and in test [6]. For the same compound, the outcome in test [7] was inactive.

In the case of `CC(C)(O)Cc1ccccc1`, the result in test [1], in test [2], in test [3], in test [4], in test [5] and in test [6] was inactive. Moreover, in test [7], the outcome was inactive.

`CC1(C)CCC[C@]2(C)[C@H]3CC(=O)O[C@]3(C)CC[C@@H]12`: the outcome in test [1], in test [2], in test [3], in test [4], in test [6] and in test [7] was inactive. Moreover, the concentration at half-maximal activity (AC50) in test [5] is 30.3 µM (active).

On to `CC1=NN(c2ccc(S(=O)(=O)O)cc2)C(=O)C1N=Nc1ccccc1` (centres undefined), for which the call in test [1], in test [2], in test [3], in test [4], in test [5] and in test [6] was inactive. Also, the call in test [7] was inactive.

`CC(=O)c1ccccc1O`: the outcome in test [1], in test [2], in test [3], in test [4], in test [5] and in test [6] was inactive. Moreover, the outcome in test [7] was inactive.

For `C[Si]1(C)O[Si](C)(C)O[Si](C)(C)O[Si](C)(C)O[Si](C)(C)O1`, the compound was classed as inactive in test [1], in test [2], in test [3], in test [4], in test [5] and in test [6]. Also, in test [7], the compound was classed as inactive.

Consider `CC(C)CC(=O)OCc1ccccc1`, for which the call in test [1], in test [2], in test [3], in test [4], in test [5] and in test [6] was inactive. The call in test [7] was inactive.

Regarding `CC(C)(C)C1CCC(=O)CC1`, the compound was called inactive in test [1], in test [2], in test [3], in test [4], in test [5] and in test [7]. Besides, in test [6], the AC50 was 145 µM (active).
